This note sets out measurements from publication PMC7819943, “Rice protein-binding microarrays: a tool to detect cis-acting elements near promoter regions in rice”.

The full ranking holds about 39,000 sequences; the median of “fluorescence intensity (a.u.)” is about 4,300, and the highest 2% start at about 39,000. Shown is part of a subset that was picked to be rich in the highest values.

The assay addresses T1, OsSMF1 (Oryza sativa, UniProt Q6ZLB0 1-436).
T1 sequence: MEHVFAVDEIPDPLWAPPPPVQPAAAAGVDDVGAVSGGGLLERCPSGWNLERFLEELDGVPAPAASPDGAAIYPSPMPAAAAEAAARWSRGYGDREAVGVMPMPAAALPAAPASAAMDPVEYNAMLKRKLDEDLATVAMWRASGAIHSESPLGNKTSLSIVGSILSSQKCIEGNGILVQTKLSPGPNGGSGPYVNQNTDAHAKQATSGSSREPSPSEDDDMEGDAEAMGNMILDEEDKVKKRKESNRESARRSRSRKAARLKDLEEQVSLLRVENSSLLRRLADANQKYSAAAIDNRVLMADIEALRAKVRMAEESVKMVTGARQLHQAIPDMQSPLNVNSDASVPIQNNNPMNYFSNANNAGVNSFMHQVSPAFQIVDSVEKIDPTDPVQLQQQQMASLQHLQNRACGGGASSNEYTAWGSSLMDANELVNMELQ
Nature of the assay: protein-binding microarray (RPBM); PBS, 2% BSA, 51.3 ng/ul salmon testes DNA, 50 uM zinc acetate, 200 nM TF, 25 C, 1 h; high values mean tight binding. The following applies: protein: recombinant; tags: N-terminal polyhistidine and DsRed monomer fusion (pET32a); chain copies: 2; label: CyDye5-dUTP incorporated in the synthesized complementary strand; 3' TTTTT single-stranded linker to array surface; dsDNA, one strand shown. Put shortly: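 An Axon 4000B scanner gave the binding signal as per-feature fluorescence intensity in arbitrary units. This followed washing of a custom Agilent array that had been incubated for 1 h at 25 °C with 200 nM protein in PBS, 2% BSA, salmon testes DNA and 50 µM zinc acetate. The proteins were transcription factors fused at the N-terminus to polyhistidine and DsRed, expressed in E. coli BL21-CodonPlus and purified on Ni–NTA.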
“TCGGCCAATGCGGAGCCGTCAGCTCTCCGCTGCTCGGCTACGGAGTCACCTAGTGCAG”: the binding signal was 44400 fluorescence intensity (a.u.). For “ACCTAAACGAGCCAACACGCACGCTCATCGCATCTTTGCGCGGAGTCACCTAGTGCAG” the value was 3810 fluorescence intensity (a.u.); for “ATATGTGGGTCTCATGCTGACTCATCCGCCACGTCAGATACGGAGTCACCTAGTGCAG”, 42600 fluorescence intensity (a.u.); for “AGAAAAGAAAACGCGGCAATAAACAATGACACGGCCTGTCCGGAGTCACCTAGTGCAG”, 4200 fluorescence intensity (a.u.).

Consider “TCTCCACTTCAGAGACGGTCCCACCTGTCATCCGCTCATACGGAGTCACCTAGTGCAG”, for which the binding signal was 4680 fluorescence intensity (a.u.). The result for “GTGGGCTTAGACGGCCCAGTCATGACCCTTTCATTTCGTGCGGAGTCACCTAGTGCAG” reads 3440 fluorescence intensity (a.u.).

In the case of “AGGGAAAAGAGGAGACGGGAGGAAAGGAACGGAGGAGATGCGGAGTCACCTAGTGCAG”, the binding signal was 3340 fluorescence intensity (a.u.). The result for “TTGTTGAAGCAGTTTAATGTTAATAGTATACTAACATTAACGGAGTCACCTAGTGCAG” reads 28600 fluorescence intensity (a.u.); that for “CTTCGGCCTTAGCTCCAAATCCGATGTAAATTTACCAAATCGGAGTCACCTAGTGCAG”, 61700 fluorescence intensity (a.u.). With “TCTGTTTAGTTACATCACTGATGGTCTTGATTTCGCAGTGCGGAGTCACCTAGTGCAG”, the binding signal was 4040 fluorescence intensity (a.u.). As to “GGTTTTGGAGAGCGGTTTCACTGACGTGGCAGTGTTGACCCGGAGTCACCTAGTGCAG”, the binding signal was 22900 fluorescence intensity (a.u.). Regarding “TTTCGCCATTTCCGACAATGTACTTCACCACTGATCTGAACGGAGTCACCTAGTGCAG”, the binding signal is 64900 fluorescence intensity (a.u.).

As for “ACCGAGTCCACGGAGCAGTGAGAGAGCCAGGCAGCCAGTGCGGAGTCACCTAGTGCAG”, the binding signal was 3960 fluorescence intensity (a.u.). For “CGGTGGTTTTGGCTGACGTGGCACCTATGTGGCAAATTTGCGGAGTCACCTAGTGCAG” the value was 7870 fluorescence intensity (a.u.). The result for “TGAGATATATATTTCGTATGTATATAGAGAAATAAAGAAACGGAGTCACCTAGTGCAG” reads 57100 fluorescence intensity (a.u.); that for “GCTTGCTCGCCGGCGGTGTGGGAATGATGACTCCCAGCCCCGGAGTCACCTAGTGCAG”, 4050 fluorescence intensity (a.u.). The result for “TTCTCTTCCAAAGGAAATGTATAAATCCACCATTAACTTTCGGAGTCACCTAGTGCAG” reads 19900 fluorescence intensity (a.u.); that for “ACCAAATTTTAGCAATACCAAAATTTTGGCATAGTTGCCACGGAGTCACCTAGTGCAG”, 7010 fluorescence intensity (a.u.). For “TCCGTATGAAATAGTGTCTCCGTCAGATTGGGGAAGCGGGCGGAGTCACCTAGTGCAG”, the binding signal is 3200 fluorescence intensity (a.u.). The result for “GTGCAGATCCACTGTCTGCTCATTGGGCTTATTCATGGCTCGGAGTCACCTAGTGCAG” reads 40700 fluorescence intensity (a.u.); that for “GCGTGCGCGTCGACGTCGTCACCGCCGTCCACGGCGTAGTCGGAGTCACCTAGTGCAG”, 5680 fluorescence intensity (a.u.). Regarding “GGTTGCCATATTTGCTTGTTATGCCGATGTGGACAAGCTTCGGAGTCACCTAGTGCAG”, the binding signal was 5600 fluorescence intensity (a.u.). For “CTCCTTGGCCCGTTTGGTCTCTGTGTGGGTTGGTAAAGACCGGAGTCACCTAGTGCAG” the value was 3330 fluorescence intensity (a.u.); for “TATGTCAATACTGTATGCATATATTAACATAAAATATCTCCGGAGTCACCTAGTGCAG”, 4760 fluorescence intensity (a.u.); for “GTTAGCGTGGCATGCCACGTCATCTCACGAAGCGGGTTAGCGGAGTCACCTAGTGCAG”, 18100 fluorescence intensity (a.u.). The result for “GCTTCTGCTGTGGCTGTGCTGAGCTTTCACAGTCACAGCCCGGAGTCACCTAGTGCAG” reads 3550 fluorescence intensity (a.u.); that for “CCTTTCCGATTACGTGTTGGACCTTGACCCTAGGCCATATCGGAGTCACCTAGTGCAG”, 49700 fluorescence intensity (a.u.); that for “TGATACGATGACGTTTGGGTGGTTGGATATATATCATGATCGGAGTCACCTAGTGCAG”, 5350 fluorescence intensity (a.u.).

As for “ATAATGCATTTAGTATTGCCACCCTGTACTAATAGATGTTCGGAGTCACCTAGTGCAG”, the binding signal was 3810 fluorescence intensity (a.u.). The result for “CATAACAACCACTAAAACATTATGAATATTTTGTACATACCGGAGTCACCTAGTGCAG” reads 22800 fluorescence intensity (a.u.). For “AGAGAGAGCGTGGGTGGGGTGGGTGCTCTGGGTGACTGGGCGGAGTCACCTAGTGCAG” the value was 6040 fluorescence intensity (a.u.); for “GGGAGGACGAAGGAACGCCAATACCGACATTGCTCAAGCTCGGAGTCACCTAGTGCAG”, 65300 fluorescence intensity (a.u.). The result for “TCTGGTCTTTCCGCGTGTCGACGACCACGGTGGCGGTGCACGGAGTCACCTAGTGCAG” reads 3540 fluorescence intensity (a.u.). Consider “TGGTGCGCTCGTTAAGCCAGCTCGGTTTATGTTAGATCATCGGAGTCACCTAGTGCAG”, for which the binding signal is 3210 fluorescence intensity (a.u.). For “TCATAATATTATAAATTTGGACAAAGATATATCATATCACCGGAGTCACCTAGTGCAG” the value was 3150 fluorescence intensity (a.u.); for “GCACCGGTTTTGATAGTTGAGGGACTTGTTGTATCTGGTTCGGAGTCACCTAGTGCAG”, 29200 fluorescence intensity (a.u.). For “TTTTGGATGCAGCATATGGTTGTCCCGATGCAAAATCCTCCGGAGTCACCTAGTGCAG” the value was 4530 fluorescence intensity (a.u.). The result for “TATGCCAAAGAGAAGCCTCGTCAGCCATCCCTTTGGCCACCGGAGTCACCTAGTGCAG” reads 7800 fluorescence intensity (a.u.).

As to “GTCCCTATCACATCGGATGTTTGAACAAAACAGAATATACCGGAGTCACCTAGTGCAG”, the binding signal is 45600 fluorescence intensity (a.u.). With “TTTGGCATACCTGGAGCAGATCAGGCAGCACATGGCGAGGCGGAGTCACCTAGTGCAG”, the binding signal is 25600 fluorescence intensity (a.u.).

Regarding “TGTCCCCGCGCATCCGCGGACGTGGCTGGGCAACTGCTCGCGGAGTCACCTAGTGCAG”, the binding signal was 8030 fluorescence intensity (a.u.). “AGTTTCCGAGAGCGAGCGAGAGAGAGAGAGAGAGAGAGAGCGGAGTCACCTAGTGCAG”: the binding signal was 3220 fluorescence intensity (a.u.).
